SMILES strings stand for the structures. About 83,000 compounds went through this panel and 20% of them were active in at least one assay; those are over-represented in the sample as a whole.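 Results are percent growth after 48 hours of single-concentration exposure. 100 means growth as in untreated cells, lower positive values show inhibition; negative values down to -100 show cell death.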 Unmarked numbers belong to inactive results. Activity calls are given as the source filed them. Rule for the calls: active = growth percent below 10; inactive = the rest.

The first assay relates to HCT-15 colon. The assay is described as follows: NCI-60 one-dose screen, 48 h (100 = growth as untreated, 0 = no growth, -100 = all killed). The conditions noted are these: 10 µM.
As for `COc1cc2c3c(n(CCCNC(C)C)c(=O)c2cc1OC)-c1nc2c(cc1C3=O)OCO2`, the growth was -87.9% (active).

With `COc1ccc2cc([C@H](C)C(=O)NCc3ccccc3)ccc2c1`, the growth is 29.1%.

Regarding `O=C(Cn1nc(-c2ccccc2)ccc1=O)NNC(=S)NC1CCCCC1`, the growth was 97.9%.

Turning to `CN1CCCN(Cc2ccc(C(=O)Nc3cccc(Nc4ccc5cc(O)ccc5n4)c3)cc2C(F)(F)F)CC1`, the growth is 14.6%.

In the case of `O=C1Nc2cc(Cl)ccc2/C1=C/c1cccc(OCc2ccccc2)c1`, the growth is -24.8% (active).

As for `C/C(=C\CC/C=C(\C)CC/C=C(\C)CC[C@@H](O)C(C)(C)O)CC/C=C(\C)CC[C@@H](O)C(C)(C)O`, the growth is 21.1%.

As for `O=C(c1ccc([N+](=O)[O-])c([N+](=O)[O-])c1O)n1[nH]c(=O)c2ccccc2c1=O`, the growth is 39.1%.

On to `O=C(O)CCCCCCCCCCN1C(=O)/C(=C/c2cnc(-c3ccc(Cl)cc3)s2)SC1=S`, for which the growth was 26.3%.

Regarding `O=C1Nc2ccc(F)cc2/C1=C/c1cccc(OCc2ccccc2)c1`, the growth is 0.287% (active).

As for `COc1ccc(-c2nc(S(=O)(=O)c3ccccc3)c(S(C)(=O)=O)o2)cc1`, the growth is -73% (active).

Regarding `COc1ccc(C(=O)NC(=S)N2CCN(c3ncnc4c3cnn4-c3ccccc3)CC2)cc1`, the growth is 42.7%.

In the case of `C=CC(=O)Nc1nc(-c2cccc(NS(=O)(=O)c3cccc4c(N(C)C)cccc34)c2)cs1`, the growth was -76.8% (active).

Consider `Cc1cc(=O)oc2cc(OCCCCOc3ccc(/C=C/C(=O)Nc4cccc(Cl)c4)cc3)ccc12`, for which the growth was 60.3%.

In the case of `COc1ccccc1C(=O)NNC(=O)CSc1nc2c(c(=O)[nH]1)CCCC2`, the growth is 110%.

Regarding `NC1=NC(c2ccccc2Cl)N=C(Nc2nn[nH]n2)N1` (centres undefined), the growth is 103%.

Turning to `COc1ccc2nc(Cl)c(-c3cc(-c4ccccc4)nc(=O)[nH]3)cc2c1`, the growth was 0.676% (active).

As for `O=c1[nH]n(C(=S)N/N=C/c2ccc(F)cc2)c(=O)c2ccccc12`, the growth is 22.9%.

With `O=C(CS(=O)(=O)c1oc(-c2ccc(Cl)cc2)nc1S(=O)(=O)c1ccccc1)N1CCCC1`, the growth is -89.3% (active).

For the compound `O=C1Nc2cc(Cl)ccc2/C1=C/c1cccc(OCc2ccc(Br)cc2F)c1`, the growth was 5.07% (active).

On to `Cc1nc2c(cnn2-c2ccccc2)c(=O)n1-c1ccc(NC(=O)c2ccc(F)cc2)cc1`, for which the growth is 66.1%.

As to `S=c1nc(-c2ccccc2)cc(-c2cc3ccccc3nc2Cl)[nH]1`, the growth was 49.7%.

For `Cc1ccc(C(=O)Nc2ccc(-n3c(C)nc4c(cnn4-c4ccccc4)c3=O)cc2)cc1`, the growth is 75.3%.

As to `Cc1cc(C)nc(NS(=O)(=O)c2ccc(N/C(N)=N/c3nccc(-c4cccs4)n3)cc2)n1`, the growth is 97.4%.

With `COc1ccc(CN2[C@H](C(=O)NCc3ccc(C(=O)NO)cc3)Cc3c([nH]c4ccccc34)[C@H]2C2CC2)cc1`, the growth was 44.4%.

As to `O=C1Nc2ccc(Cl)cc2/C1=C/c1cccc(OCc2ccccc2)c1`, the growth was 22.3%.

For `O=C(Cn1cc(CSc2nnc3oc4ccccc4n23)nn1)Nc1ccc(Br)cc1`, the growth is 82.5%.

For the compound `CCN1CCN(c2ccc(NC(=O)Nc3ccc(-c4cc(C(=O)NC)c5ncccc5n4)cc3)cc2C(F)(F)F)CC1`, the growth was -100% (active).

With `COc1ccc(-c2nc(S(=O)(=O)c3ccc(C)cc3)c(S(=O)(=O)CC(=O)N(C)Cc3ccccc3)o2)cc1`, the growth is -39.6% (active).

In the case of `COC[C@@H](CC(C)C)N=C1NC(=O)/C(=C/c2ccc3ncsc3c2)N1`, the growth is 1.92% (active).

As to `CC(C)Sc1nc(NC2CC2)c(C#N)c(-c2ccccc2)n1`, the growth is 101%.

Turning to `CCOC(=O)N/C(=C1/OCCN1C)[P+](c1ccccc1)(c1ccccc1)c1ccccc1`, the growth is 98.5%.

Consider `CS(=O)(=O)Nc1ccc(-c2ccc3c(c2)ncn3-c2ccc(NC(=O)Nc3ccc(Cl)c(C(F)(F)F)c3)cc2)cc1`, for which the growth is -91.3% (active).

Consider `CN1CCc2c(sc3ncnc(N/N=C/c4cn(-c5ccccc5)nc4-c4ccc(Cl)cc4)c23)C1`, for which the growth is 7.13% (active).

For the compound `CC1(c2ccccc2)NC(=O)N(CC(=O)Nc2ccc(C(=O)/C=C/c3ccc(Br)cc3)cc2)C1=O` (centres undefined), the growth was 19%.

Consider `O=C(CN1CCN(c2ncnc3c2cnn3-c2ccccc2)CC1)Nc1nncs1`, for which the growth is -30.7% (active).

Take `COc1ccc(C=CC(=O)c2ccc(-n3c(C)nc4c(cnn4-c4ccccc4)c3=O)cc2)cc1`: the growth is 53.5%.

Turning to `O=C(c1ccc(-n2c(=O)[nH]c3ccccc3c2=O)cc1)N1CCOCC1`, the growth is 99.2%.

The test system of a further assay is HT29 colon. The description is as above. The conditions noted are these: 10 µM.
Take `COc1cc2c3c(n(CCCNC(C)C)c(=O)c2cc1OC)-c1nc2c(cc1C3=O)OCO2`: the growth was -65.4% (active).

For `COc1ccc2cc([C@H](C)C(=O)NCc3ccccc3)ccc2c1`, the growth was 5.25% (active).

Consider `O=C(Cn1nc(-c2ccccc2)ccc1=O)NNC(=S)NC1CCCCC1`, for which the growth was 127%.

As to `CN1CCCN(Cc2ccc(C(=O)Nc3cccc(Nc4ccc5cc(O)ccc5n4)c3)cc2C(F)(F)F)CC1`, the growth was 27.8%.

For `O=C1Nc2cc(Cl)ccc2/C1=C/c1cccc(OCc2ccccc2)c1`, the growth is -43.8% (active).

With `C/C(=C\CC/C=C(\C)CC/C=C(\C)CC[C@@H](O)C(C)(C)O)CC/C=C(\C)CC[C@@H](O)C(C)(C)O`, the growth is -67% (active).

Consider `O=C(c1ccc([N+](=O)[O-])c([N+](=O)[O-])c1O)n1[nH]c(=O)c2ccccc2c1=O`, for which the growth was 66.7%.

`O=C(O)CCCCCCCCCCN1C(=O)/C(=C/c2cnc(-c3ccc(Cl)cc3)s2)SC1=S`: the growth was 96.3%.

In the case of `O=C1Nc2ccc(F)cc2/C1=C/c1cccc(OCc2ccccc2)c1`, the growth was 20.6%.

For the compound `COc1ccc(-c2nc(S(=O)(=O)c3ccccc3)c(S(C)(=O)=O)o2)cc1`, the growth was -55.2% (active).

In the case of `COc1ccc(C(=O)NC(=S)N2CCN(c3ncnc4c3cnn4-c3ccccc3)CC2)cc1`, the growth was 80.5%.

Turning to `C=CC(=O)Nc1nc(-c2cccc(NS(=O)(=O)c3cccc4c(N(C)C)cccc34)c2)cs1`, the growth was -56.3% (active).

Take `Cc1cc(=O)oc2cc(OCCCCOc3ccc(/C=C/C(=O)Nc4cccc(Cl)c4)cc3)ccc12`: the growth is 86.4%.

Consider `COc1ccccc1C(=O)NNC(=O)CSc1nc2c(c(=O)[nH]1)CCCC2`, for which the growth was 113%.

As to `NC1=NC(c2ccccc2Cl)N=C(Nc2nn[nH]n2)N1` (centres undefined), the growth is 115%.

Turning to `COc1ccc2nc(Cl)c(-c3cc(-c4ccccc4)nc(=O)[nH]3)cc2c1`, the growth was 32.2%.

Take `O=c1[nH]n(C(=S)N/N=C/c2ccc(F)cc2)c(=O)c2ccccc12`: the growth is 58.1%.

On to `O=C(CS(=O)(=O)c1oc(-c2ccc(Cl)cc2)nc1S(=O)(=O)c1ccccc1)N1CCCC1`, for which the growth is -40.6% (active).

As for `O=C1Nc2cc(Cl)ccc2/C1=C/c1cccc(OCc2ccc(Br)cc2F)c1`, the growth is 5.13% (active).

Regarding `Cc1nc2c(cnn2-c2ccccc2)c(=O)n1-c1ccc(NC(=O)c2ccc(F)cc2)cc1`, the growth was 63.5%.

On to `S=c1nc(-c2ccccc2)cc(-c2cc3ccccc3nc2Cl)[nH]1`, for which the growth is 67.6%.

Regarding `Cc1ccc(C(=O)Nc2ccc(-n3c(C)nc4c(cnn4-c4ccccc4)c3=O)cc2)cc1`, the growth is 71.2%.

In the case of `Cc1cc(C)nc(NS(=O)(=O)c2ccc(N/C(N)=N/c3nccc(-c4cccs4)n3)cc2)n1`, the growth is 108%.

Turning to `COc1ccc(CN2[C@H](C(=O)NCc3ccc(C(=O)NO)cc3)Cc3c([nH]c4ccccc34)[C@H]2C2CC2)cc1`, the growth was 39.7%.

With `O=C1Nc2ccc(Cl)cc2/C1=C/c1cccc(OCc2ccccc2)c1`, the growth is 30.7%.

As for `O=C(Cn1cc(CSc2nnc3oc4ccccc4n23)nn1)Nc1ccc(Br)cc1`, the growth was 103%.

As for `CCN1CCN(c2ccc(NC(=O)Nc3ccc(-c4cc(C(=O)NC)c5ncccc5n4)cc3)cc2C(F)(F)F)CC1`, the growth is -100% (active).

As to `COc1ccc(-c2nc(S(=O)(=O)c3ccc(C)cc3)c(S(=O)(=O)CC(=O)N(C)Cc3ccccc3)o2)cc1`, the growth is 8.42% (active).

Consider `COC[C@@H](CC(C)C)N=C1NC(=O)/C(=C/c2ccc3ncsc3c2)N1`, for which the growth is -14.7% (active).

`CC(C)Sc1nc(NC2CC2)c(C#N)c(-c2ccccc2)n1`: the growth was 87.3%.

Regarding `CCOC(=O)N/C(=C1/OCCN1C)[P+](c1ccccc1)(c1ccccc1)c1ccccc1`, the growth was 60.3%.

With `CS(=O)(=O)Nc1ccc(-c2ccc3c(c2)ncn3-c2ccc(NC(=O)Nc3ccc(Cl)c(C(F)(F)F)c3)cc2)cc1`, the growth was -84.1% (active).

As for `CN1CCc2c(sc3ncnc(N/N=C/c4cn(-c5ccccc5)nc4-c4ccc(Cl)cc4)c23)C1`, the growth was 5.95% (active).

Take `CC1(c2ccccc2)NC(=O)N(CC(=O)Nc2ccc(C(=O)/C=C/c3ccc(Br)cc3)cc2)C1=O` (centres undefined): the growth was 3.41% (active).

For `O=C(CN1CCN(c2ncnc3c2cnn3-c2ccccc2)CC1)Nc1nncs1`, the growth is -61.5% (active).

On to `COc1ccc(C=CC(=O)c2ccc(-n3c(C)nc4c(cnn4-c4ccccc4)c3=O)cc2)cc1`, for which the growth is 71.5%.

Regarding `O=C(c1ccc(-n2c(=O)[nH]c3ccccc3c2=O)cc1)N1CCOCC1`, the growth was 114%.

The values are drawn from PubChem BioAssay (NCI).
